Laboratory results from ChEMBL document CHEMBL2218924, “A broad activity screen in support of a chemogenomic map for kinase signalling research and drug discovery” (Biochem J, 2013).

Tests used:
[1] = molecular target: T1, Serine/threonine-protein kinase 17A (Homo sapiens) (UniProt Q9UEE5); details: at 1 µM
T1 sequence (whole entry): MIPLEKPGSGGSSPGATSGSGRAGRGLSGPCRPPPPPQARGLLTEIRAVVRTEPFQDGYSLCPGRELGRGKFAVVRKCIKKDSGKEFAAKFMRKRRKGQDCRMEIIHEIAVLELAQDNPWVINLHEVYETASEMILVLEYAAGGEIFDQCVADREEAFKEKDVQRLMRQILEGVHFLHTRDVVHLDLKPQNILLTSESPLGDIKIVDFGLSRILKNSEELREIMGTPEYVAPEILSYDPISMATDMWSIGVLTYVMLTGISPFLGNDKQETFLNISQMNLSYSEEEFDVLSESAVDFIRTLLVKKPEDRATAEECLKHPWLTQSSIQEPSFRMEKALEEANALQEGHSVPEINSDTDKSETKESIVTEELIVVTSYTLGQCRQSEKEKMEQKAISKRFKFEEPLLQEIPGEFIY

[2] = molecular target: T1, Serine/threonine-protein kinase 17A (Homo sapiens); details: at 10 µM
[3] = molecular target: T2, Dual specificity tyrosine-phosphorylation-regulated kinase 2 (Homo sapiens) (UniProt Q92630); details: at 1 µM
T2 sequence (whole entry): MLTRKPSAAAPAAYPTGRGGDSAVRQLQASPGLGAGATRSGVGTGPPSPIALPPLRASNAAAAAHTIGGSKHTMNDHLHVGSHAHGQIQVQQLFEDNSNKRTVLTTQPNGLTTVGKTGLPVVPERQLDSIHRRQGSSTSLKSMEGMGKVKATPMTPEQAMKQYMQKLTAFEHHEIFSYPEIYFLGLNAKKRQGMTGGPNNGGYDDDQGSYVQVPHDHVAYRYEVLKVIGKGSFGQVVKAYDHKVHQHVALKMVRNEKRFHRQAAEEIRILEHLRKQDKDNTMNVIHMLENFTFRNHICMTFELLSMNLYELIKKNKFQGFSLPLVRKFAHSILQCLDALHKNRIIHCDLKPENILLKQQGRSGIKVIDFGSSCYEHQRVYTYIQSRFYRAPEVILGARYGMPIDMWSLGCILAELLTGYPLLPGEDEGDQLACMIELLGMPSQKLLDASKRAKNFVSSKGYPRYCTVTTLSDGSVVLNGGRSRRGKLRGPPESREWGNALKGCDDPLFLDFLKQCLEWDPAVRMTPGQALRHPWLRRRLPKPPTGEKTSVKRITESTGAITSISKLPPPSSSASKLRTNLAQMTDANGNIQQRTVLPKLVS

[4] = molecular target: T2, Dual specificity tyrosine-phosphorylation-regulated kinase 2 (Homo sapiens); details: at 10 µM
[5] = molecular target: Ephrin type-A receptor 2 (Homo sapiens) (UniProt P29317); details: at 1 µM
Chain of Ephrin type-A receptor 2 (Homo sapiens) (P29317 whole entry): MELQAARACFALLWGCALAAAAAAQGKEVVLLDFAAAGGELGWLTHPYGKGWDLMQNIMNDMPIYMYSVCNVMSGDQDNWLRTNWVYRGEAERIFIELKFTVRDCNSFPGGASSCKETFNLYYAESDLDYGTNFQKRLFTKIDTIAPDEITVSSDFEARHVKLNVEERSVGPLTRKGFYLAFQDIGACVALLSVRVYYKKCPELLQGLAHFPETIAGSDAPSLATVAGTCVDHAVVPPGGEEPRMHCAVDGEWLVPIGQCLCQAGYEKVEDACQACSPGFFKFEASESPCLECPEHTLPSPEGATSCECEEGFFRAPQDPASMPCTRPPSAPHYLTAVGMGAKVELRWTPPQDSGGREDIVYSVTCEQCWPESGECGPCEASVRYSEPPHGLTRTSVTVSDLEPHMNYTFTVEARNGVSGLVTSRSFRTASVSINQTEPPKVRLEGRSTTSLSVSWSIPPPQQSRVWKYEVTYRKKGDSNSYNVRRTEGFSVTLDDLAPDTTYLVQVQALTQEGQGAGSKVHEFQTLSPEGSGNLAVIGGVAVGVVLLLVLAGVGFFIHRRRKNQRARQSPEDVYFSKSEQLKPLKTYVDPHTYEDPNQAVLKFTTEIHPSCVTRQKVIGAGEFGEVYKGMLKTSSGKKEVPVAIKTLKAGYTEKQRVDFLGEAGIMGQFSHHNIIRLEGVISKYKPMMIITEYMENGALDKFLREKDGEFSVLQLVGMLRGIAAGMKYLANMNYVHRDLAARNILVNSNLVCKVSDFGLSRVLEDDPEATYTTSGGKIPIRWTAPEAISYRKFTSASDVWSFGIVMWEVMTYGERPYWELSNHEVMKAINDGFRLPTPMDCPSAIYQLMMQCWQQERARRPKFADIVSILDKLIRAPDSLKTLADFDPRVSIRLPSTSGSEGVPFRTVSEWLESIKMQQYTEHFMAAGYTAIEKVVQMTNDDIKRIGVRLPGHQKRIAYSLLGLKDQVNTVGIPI

[6] = molecular target: Ephrin type-A receptor 2 (Homo sapiens) (UniProt P29317); details: at 10 µM
[7] = molecular target: Ephrin type-A receptor 5 (Homo sapiens) (UniProt P54756); details: at 1 µM
Chain of Ephrin type-A receptor 5 (Homo sapiens) (P54756 whole entry): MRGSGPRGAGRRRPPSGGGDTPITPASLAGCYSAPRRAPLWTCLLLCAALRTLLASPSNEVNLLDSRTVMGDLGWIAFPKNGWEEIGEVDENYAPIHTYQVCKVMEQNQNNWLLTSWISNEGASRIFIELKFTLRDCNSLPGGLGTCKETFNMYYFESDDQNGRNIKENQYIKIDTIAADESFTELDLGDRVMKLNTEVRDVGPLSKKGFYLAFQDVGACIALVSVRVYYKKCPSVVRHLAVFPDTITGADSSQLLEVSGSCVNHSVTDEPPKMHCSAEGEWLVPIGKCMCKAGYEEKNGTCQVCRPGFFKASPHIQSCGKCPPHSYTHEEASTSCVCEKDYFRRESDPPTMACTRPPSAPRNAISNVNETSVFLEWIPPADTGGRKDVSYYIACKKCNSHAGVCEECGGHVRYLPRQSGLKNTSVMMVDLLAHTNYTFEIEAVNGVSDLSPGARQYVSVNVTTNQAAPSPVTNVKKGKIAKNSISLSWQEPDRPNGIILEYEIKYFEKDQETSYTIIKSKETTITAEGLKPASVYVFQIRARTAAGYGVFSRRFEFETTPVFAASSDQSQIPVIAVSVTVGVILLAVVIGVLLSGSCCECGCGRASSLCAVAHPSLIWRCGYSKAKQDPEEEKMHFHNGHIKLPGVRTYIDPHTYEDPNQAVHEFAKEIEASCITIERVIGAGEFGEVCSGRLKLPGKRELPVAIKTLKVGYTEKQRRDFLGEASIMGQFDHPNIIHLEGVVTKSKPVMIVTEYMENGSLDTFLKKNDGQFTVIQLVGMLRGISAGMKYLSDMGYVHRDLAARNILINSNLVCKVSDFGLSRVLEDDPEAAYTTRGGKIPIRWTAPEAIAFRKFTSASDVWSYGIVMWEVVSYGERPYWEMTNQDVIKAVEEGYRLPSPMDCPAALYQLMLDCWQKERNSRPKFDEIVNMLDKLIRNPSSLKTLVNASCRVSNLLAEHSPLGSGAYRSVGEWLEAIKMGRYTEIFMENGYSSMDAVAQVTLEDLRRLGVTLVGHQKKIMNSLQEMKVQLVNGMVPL

[8] = molecular target: Ephrin type-A receptor 5 (Homo sapiens) (UniProt P54756); details: at 10 µM
[9] = molecular target: Ephrin type-A receptor 7 (Homo sapiens) (UniProt Q15375); details: at 1 µM
Chain of Ephrin type-A receptor 7 (Homo sapiens) (Q15375 28-998 limits assumed): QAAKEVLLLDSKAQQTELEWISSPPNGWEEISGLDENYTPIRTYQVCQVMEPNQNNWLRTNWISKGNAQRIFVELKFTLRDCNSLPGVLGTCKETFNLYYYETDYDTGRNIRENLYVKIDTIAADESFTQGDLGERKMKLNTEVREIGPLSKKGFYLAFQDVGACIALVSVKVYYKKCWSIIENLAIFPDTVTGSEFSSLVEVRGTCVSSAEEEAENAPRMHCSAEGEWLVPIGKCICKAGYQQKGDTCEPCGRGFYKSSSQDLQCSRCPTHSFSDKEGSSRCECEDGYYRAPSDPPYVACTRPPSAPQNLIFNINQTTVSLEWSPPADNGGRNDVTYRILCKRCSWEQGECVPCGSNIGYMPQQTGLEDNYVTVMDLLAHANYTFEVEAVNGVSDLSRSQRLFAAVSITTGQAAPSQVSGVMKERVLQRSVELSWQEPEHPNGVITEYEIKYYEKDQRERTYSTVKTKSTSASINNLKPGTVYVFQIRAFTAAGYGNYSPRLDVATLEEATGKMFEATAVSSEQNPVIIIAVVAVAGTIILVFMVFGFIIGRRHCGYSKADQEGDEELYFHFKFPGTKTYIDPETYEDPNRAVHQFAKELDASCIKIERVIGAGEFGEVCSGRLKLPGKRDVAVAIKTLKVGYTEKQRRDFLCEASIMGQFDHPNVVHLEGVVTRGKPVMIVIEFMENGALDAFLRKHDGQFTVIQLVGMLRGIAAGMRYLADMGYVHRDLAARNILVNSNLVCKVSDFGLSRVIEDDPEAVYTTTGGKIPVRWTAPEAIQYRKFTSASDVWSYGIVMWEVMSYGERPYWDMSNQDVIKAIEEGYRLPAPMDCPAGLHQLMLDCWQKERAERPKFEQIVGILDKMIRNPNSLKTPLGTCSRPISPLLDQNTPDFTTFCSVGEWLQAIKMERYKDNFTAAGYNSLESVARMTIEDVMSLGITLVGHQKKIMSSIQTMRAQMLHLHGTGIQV

[10] = molecular target: Ephrin type-A receptor 7 (Homo sapiens) (UniProt Q15375); details: at 10 µM
[11] = molecular target: T3, Ephrin type-A receptor 8 (Homo sapiens) (UniProt P29322); details: at 1 µM
T3 sequence (whole entry): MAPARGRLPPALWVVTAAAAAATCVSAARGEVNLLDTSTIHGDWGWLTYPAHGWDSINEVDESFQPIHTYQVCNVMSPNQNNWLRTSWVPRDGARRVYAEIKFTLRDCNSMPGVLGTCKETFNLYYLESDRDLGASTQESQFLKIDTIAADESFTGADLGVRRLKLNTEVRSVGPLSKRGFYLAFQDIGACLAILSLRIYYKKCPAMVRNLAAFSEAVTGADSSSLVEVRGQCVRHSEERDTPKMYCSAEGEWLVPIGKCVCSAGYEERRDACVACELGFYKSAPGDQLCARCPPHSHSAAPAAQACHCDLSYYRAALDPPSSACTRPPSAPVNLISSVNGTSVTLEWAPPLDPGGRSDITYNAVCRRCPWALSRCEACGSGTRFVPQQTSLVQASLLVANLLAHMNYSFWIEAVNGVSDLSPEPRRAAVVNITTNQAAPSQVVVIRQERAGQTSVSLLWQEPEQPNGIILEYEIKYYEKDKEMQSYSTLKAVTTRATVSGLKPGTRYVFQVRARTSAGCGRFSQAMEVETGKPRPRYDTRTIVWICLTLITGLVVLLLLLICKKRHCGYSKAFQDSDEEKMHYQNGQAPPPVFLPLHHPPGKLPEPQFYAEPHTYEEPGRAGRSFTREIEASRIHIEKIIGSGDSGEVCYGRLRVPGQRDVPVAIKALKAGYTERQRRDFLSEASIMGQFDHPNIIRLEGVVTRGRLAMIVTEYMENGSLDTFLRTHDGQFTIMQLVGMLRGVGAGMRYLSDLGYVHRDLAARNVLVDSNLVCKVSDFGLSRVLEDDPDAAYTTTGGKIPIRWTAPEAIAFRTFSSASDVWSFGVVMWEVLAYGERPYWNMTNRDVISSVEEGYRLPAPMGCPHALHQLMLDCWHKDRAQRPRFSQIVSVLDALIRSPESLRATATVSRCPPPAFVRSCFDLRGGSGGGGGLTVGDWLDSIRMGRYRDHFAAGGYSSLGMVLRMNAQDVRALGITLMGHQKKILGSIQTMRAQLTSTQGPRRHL

[12] = molecular target: T3, Ephrin type-A receptor 8 (Homo sapiens); details: at 10 µM
[13] = molecular target: T4, Ephrin type-A receptor 1 (Homo sapiens) (UniProt P21709); details: at 1 µM
T4 sequence (whole entry): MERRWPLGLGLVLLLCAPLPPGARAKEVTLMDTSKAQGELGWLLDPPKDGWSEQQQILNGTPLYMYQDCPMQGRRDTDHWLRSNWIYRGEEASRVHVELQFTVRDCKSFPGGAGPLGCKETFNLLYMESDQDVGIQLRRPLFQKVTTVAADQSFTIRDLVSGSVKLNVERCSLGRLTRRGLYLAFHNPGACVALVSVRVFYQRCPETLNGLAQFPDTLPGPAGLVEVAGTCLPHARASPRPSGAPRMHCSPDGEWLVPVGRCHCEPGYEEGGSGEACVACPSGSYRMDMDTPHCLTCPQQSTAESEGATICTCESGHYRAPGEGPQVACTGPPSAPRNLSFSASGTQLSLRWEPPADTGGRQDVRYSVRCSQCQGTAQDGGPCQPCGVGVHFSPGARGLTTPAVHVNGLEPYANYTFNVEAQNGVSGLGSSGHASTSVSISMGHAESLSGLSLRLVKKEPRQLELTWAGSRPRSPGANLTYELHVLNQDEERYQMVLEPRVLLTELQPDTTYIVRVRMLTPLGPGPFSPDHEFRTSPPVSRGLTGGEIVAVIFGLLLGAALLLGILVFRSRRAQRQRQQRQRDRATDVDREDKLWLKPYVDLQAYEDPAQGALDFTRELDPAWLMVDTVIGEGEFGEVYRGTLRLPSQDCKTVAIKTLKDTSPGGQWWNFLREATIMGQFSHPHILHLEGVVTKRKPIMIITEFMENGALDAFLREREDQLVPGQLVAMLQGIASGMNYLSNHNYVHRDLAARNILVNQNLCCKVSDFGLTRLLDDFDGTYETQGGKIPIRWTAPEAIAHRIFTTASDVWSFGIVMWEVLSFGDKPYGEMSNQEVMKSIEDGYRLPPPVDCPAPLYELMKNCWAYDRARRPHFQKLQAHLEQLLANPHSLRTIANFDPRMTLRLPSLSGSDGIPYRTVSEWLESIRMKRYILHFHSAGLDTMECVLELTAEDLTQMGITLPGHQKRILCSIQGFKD

[14] = molecular target: T4, Ephrin type-A receptor 1 (Homo sapiens); details: at 10 µM
[15] = molecular target: T5, Ephrin type-A receptor 3 (Homo sapiens) (UniProt P29320); details: at 1 µM
T5 sequence (whole entry): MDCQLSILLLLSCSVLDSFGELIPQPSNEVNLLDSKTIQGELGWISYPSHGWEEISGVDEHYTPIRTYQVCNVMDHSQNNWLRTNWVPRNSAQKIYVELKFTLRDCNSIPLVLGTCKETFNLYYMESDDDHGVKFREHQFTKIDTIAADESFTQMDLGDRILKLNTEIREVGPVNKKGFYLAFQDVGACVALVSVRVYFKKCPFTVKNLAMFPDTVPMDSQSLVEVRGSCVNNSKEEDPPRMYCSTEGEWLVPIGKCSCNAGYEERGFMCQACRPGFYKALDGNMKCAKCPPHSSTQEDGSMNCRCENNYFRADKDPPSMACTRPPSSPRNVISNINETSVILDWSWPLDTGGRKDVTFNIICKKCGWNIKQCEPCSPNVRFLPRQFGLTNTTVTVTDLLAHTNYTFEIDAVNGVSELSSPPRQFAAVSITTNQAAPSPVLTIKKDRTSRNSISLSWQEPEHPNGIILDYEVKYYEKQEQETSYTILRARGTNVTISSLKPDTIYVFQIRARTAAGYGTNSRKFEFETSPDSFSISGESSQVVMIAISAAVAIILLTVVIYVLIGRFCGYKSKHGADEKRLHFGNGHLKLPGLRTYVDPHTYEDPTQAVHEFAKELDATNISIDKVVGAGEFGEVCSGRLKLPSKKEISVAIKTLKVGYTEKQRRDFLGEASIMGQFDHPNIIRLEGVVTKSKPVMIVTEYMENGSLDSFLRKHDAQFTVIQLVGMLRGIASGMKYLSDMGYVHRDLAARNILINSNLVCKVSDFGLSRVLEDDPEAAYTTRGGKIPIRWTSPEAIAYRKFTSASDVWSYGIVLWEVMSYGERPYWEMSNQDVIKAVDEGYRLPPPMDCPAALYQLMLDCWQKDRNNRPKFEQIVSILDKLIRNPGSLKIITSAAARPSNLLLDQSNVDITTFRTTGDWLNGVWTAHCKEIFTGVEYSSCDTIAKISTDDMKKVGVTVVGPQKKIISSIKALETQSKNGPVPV

[16] = molecular target: T5, Ephrin type-A receptor 3 (Homo sapiens); details: at 10 µM
[17] = molecular target: Ephrin type-A receptor 4 (Homo sapiens) (UniProt P54764); details: at 1 µM
Chain of Ephrin type-A receptor 4 (Homo sapiens) (P54764 whole entry): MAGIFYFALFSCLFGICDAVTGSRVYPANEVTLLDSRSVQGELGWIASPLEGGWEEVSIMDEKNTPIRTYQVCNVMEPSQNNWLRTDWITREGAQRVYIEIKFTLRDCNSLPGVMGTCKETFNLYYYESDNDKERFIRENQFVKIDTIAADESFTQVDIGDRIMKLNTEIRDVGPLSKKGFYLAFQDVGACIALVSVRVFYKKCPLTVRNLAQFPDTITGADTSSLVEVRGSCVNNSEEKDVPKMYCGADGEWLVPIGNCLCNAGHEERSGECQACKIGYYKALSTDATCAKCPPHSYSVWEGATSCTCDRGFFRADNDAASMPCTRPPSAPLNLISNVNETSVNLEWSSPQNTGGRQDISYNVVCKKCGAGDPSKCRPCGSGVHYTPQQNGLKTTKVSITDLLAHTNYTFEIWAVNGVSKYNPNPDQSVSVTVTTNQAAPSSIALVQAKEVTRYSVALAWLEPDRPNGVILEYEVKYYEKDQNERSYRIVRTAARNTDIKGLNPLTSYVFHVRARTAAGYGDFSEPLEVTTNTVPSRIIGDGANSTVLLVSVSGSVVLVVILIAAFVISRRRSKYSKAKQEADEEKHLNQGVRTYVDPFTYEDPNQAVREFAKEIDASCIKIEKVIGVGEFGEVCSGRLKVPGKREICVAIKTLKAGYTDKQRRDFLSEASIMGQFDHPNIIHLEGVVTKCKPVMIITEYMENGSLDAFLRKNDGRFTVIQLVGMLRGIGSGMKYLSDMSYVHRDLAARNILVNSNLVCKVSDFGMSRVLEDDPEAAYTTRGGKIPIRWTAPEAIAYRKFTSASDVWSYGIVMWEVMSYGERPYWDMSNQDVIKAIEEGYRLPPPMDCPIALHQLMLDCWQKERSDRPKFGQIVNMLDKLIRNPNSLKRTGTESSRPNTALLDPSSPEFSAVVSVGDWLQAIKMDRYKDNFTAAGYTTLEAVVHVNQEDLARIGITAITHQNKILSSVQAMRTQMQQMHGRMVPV

[18] = molecular target: Ephrin type-A receptor 4 (Homo sapiens) (UniProt P54764); details: at 10 µM
[19] = molecular target: T6, Ephrin type-B receptor 1 (Homo sapiens) (UniProt P54762); details: at 1 µM
T6 sequence (whole entry): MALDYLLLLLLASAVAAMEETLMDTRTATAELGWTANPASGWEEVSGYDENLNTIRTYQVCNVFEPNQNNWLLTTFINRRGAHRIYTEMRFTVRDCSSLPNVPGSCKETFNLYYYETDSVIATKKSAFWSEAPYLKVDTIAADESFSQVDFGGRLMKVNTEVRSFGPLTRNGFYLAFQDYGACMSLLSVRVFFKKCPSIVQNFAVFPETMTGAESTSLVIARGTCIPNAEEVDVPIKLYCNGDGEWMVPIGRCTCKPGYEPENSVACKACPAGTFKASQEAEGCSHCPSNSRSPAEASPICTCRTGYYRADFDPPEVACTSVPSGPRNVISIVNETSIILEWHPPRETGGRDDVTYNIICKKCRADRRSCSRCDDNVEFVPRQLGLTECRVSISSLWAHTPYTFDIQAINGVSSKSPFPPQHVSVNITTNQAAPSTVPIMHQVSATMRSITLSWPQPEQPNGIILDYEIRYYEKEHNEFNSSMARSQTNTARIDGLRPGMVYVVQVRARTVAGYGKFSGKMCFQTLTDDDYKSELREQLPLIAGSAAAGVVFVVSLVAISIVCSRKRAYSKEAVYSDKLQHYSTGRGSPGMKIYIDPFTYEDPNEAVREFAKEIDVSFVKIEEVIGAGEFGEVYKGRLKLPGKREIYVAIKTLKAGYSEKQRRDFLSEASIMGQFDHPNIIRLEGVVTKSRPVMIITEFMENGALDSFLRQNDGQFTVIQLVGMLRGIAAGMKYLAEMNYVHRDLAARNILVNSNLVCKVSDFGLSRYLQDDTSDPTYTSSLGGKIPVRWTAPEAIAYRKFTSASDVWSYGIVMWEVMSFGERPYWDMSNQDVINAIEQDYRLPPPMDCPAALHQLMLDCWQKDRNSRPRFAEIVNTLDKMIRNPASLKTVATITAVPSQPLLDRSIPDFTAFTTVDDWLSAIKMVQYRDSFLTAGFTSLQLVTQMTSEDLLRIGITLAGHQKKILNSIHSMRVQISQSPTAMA

[20] = molecular target: Epidermal growth factor receptor (Homo sapiens) (UniProt P00533); details: at 10 µM

Structure (SMILES) | residual activity [1] [%] | residual activity [2] [%] | residual activity [3] [%] | residual activity [4] [%] | residual activity [5] [%] | residual activity [6] [%] | residual activity [7] [%] | residual activity [8] [%] | residual activity [9] [%] | residual activity [10] [%] | residual activity [11] [%] | residual activity [12] [%] | residual activity [13] [%] | residual activity [14] [%] | residual activity [15] [%] | residual activity [16] [%] | residual activity [17] [%] | residual activity [18] [%] | residual activity [19] [%] | residual activity [20] [%]
O=C1NC(=O)c2c1c1c3ccccc3n3c1c1c2c2ccccc2n1C1CCC3O1 | 16 | 8 | 91 | 58 | 94 | 98 | 94 | 92 | 100 | 100 | 96 | 94 | – | – | – | – | – | – | – | –
COc1cc(OC)c(/C=C2\C(=O)Nc3ccccc32)c(OC)c1 | – | – | 102 | 93 | 88 | 93 | 128 | 101 | 94 | 94 | 95 | 84 | 89 | 82 | 97 | 84 | 103 | 105 | 100 | –
N/C(=N\[N+](=O)[O-])N/N=C\c1ccc(-c2cccc([N+](=O)[O-])c2)o1 | 76 | 87 | 90 | 95 | – | – | – | – | – | – | – | – | – | 97 | 97 | 79 | – | – | – | –
c1cc(-c2cnn3cc(-c4ccc(OCCN5CCCCC5)cc4)cnc23)ccn1 | 19 | 7 | 52 | 7 | 59 | 8 | – | – | – | 51 | – | – | 17 | 1 | 58 | 7 | – | 39 | 37 | –
CCn1cnc2c(Nc3cccc(Cl)c3)nc(N[C@@H]3CCCC[C@@H]3N)nc21 | 90 | 83 | – | 85 | 66 | 24 | 70 | 15 | 78 | 23 | 89 | 31 | 15 | 3 | 61 | 9 | 98 | 49 | 32 | 95
